Experimental data: ChEMBL document CHEMBL4513216, “Probing the Open Global Health Chemical Diversity Library for Multistage-Active Starting Points for Next-Generation Antimalarials” (ACS Infect Dis, 2020)
Screen size: about 69,000 compounds; about 8,600 (12%) showed an effect of 50% or more. The full list was thinned out, with strong results kept by preference.

These molecules were tested on Plasmodium berghei (assay: Screen against P. berghei liver stage (PbLuc), transformed with Luciferase, at 10uM). Conditions: tested at 10 uM.
Format: functional, HepG2
With `OCc1ccc(CN2CCC(n3cc(-c4ccc(F)cc4)nn3)CC2)o1` the INHIBITION was -0.529%. `CCN(Cc1ccccc1)C(=O)CN1CCCC(Cn2cncn2)C1` (stereo not drawn) showed an INHIBITION of 63.9%. Work on `CN(CC(=O)NC1CC1)C(=O)c1csc(Br)c1` yielded an INHIBITION of 37.2%. In the case of `CC1(C)CN(CC(O)C(C)(C)C)C(=O)CN(C(=O)c2ccccc2)C1` (stereo not drawn), the INHIBITION is reported as 4.07%. `Cc1nonc1NC(=O)CCn1cc(Br)ccc1=O` gave an INHIBITION of 20.3%. `Cc1nnsc1C(=O)N1CCCCC1c1cc2nc(C)c(C)c(O)n2n1` (stereo not drawn) gave an INHIBITION of 19.3%. For `Clc1cccc(Cl)c1-c1nnc(CNCCn2cccn2)o1`, the INHIBITION was -48.4%. `CCN(CC)C(=O)[C@@H]1C[C@H](NC(=O)c2ccn(C(C)(C)C)c2)CN1C` gave an INHIBITION of 21.7%. Molecule `O=C(c1ccco1)N1CCO[C@@H]2CN(c3ccccn3)CC[C@@H]2C1` has an INHIBITION of -26.5%. For `Cn1nc2c(cc1=O)CN(CCN1CCCC1=O)CC2`, the INHIBITION was -7.35%. `Cc1cnn(CC(=O)N2CCCN(Cc3cnn(C(C)C)c3)CC2)c1` gave an INHIBITION of 33.7%. In the case of `O=C(NC1CCCC1)C1CCN(c2cc(-n3ccnc3)ncn2)CC1`, the INHIBITION is reported as 48%. `COC(=O)Cn1c(=O)[nH]c2cn(-c3ccc(Cl)cc3)c(=O)n21` gave an INHIBITION of 0.547%. `O=C(CCCNC(=O)c1cnccn1)Nc1ncc[nH]1` was tested, and the INHIBITION was 56.3%. `COCCCN(Cc1ccncc1)C(=O)CSc1ccc(F)cc1` showed an INHIBITION of 25.8%. `CC(C)Cn1cncc1-c1nc2c([nH]1)CCCNC2=O` gave an INHIBITION of -21.8%. `CC(C)N1CCCC(CNC(=O)c2ccnc(-n3ccnc3)c2)C1` (stereo not drawn) showed an INHIBITION of -33%. `COCC(=O)N1CCC(c2cccc(Cc3ccc(F)cc3)n2)CC1` was tested, and the INHIBITION was 54%. `COc1ccc(CN2CCCn3cnc(COCC4CC4)c3C2)cc1` showed an INHIBITION of 42.6%. For `Cc1nc(CN(CCS(C)(=O)=O)C(C)C)no1`, the INHIBITION was 49.3%. For `CNC(=O)c1ccccc1-c1ccc(S(C)(=O)=O)cc1`, the INHIBITION was -19.1%. Molecule `CC(C)c1nccn1C(C)C(=O)N1CCN(c2ccccc2Cl)CC1` (stereo not drawn) has an INHIBITION of 64.6%. With `CC(=O)N1CCc2nnc(C3CCCN3CC3CCCCC3)n2CC1` (stereo not drawn) the INHIBITION was -5.71%. Molecule `CCn1c(CNCC2CCCN2c2cccnn2)nc2ccccc21` (stereo not drawn) has an INHIBITION of -0.113%. With `Cn1cc(-c2cccc(CNC(=O)N3CCC[C@@H]3CO)c2)cn1` the INHIBITION was -21.6%. For `c1cc(CN2CCCC3(CCN(CC4CCCO4)CC3)C2)n[nH]1` (stereo not drawn), the INHIBITION was 47.5%. `Cc1csc(C2CCCN(C(=O)c3c[nH]c(C)n3)C2)n1` (stereo not drawn) was tested, and the INHIBITION was 24%. `c1csc(CN(Cc2ccsc2)CC2CCCO2)n1` (stereo not drawn) was tested, and the INHIBITION was -12.2%. `CCN1CCOC(CNCc2cnc(N(CC)CC)s2)C1` (stereo not drawn) gave an INHIBITION of -81.1%. In the case of `Cc1noc(C)c1CN1Cc2cn(C)nc2C(COCC2CC2)C1` (stereo not drawn), the INHIBITION is reported as 48.6%. Molecule `O=C(O)C1CN(c2cncc(Cc3ccccc3)n2)C1` has an INHIBITION of 8.35%. Molecule `CCOC(=O)N1CCC(NCC2CCN(c3cnn(C)c(=O)c3)C2)CC1` (stereo not drawn) has an INHIBITION of 26.6%. With `CN(Cc1ccco1)[C@@H]1CN(Cc2ccc(F)cc2)[C@@H]2CCCO[C@H]12` the INHIBITION was 81.2%. Molecule `CCOc1cc(CNC(=O)c2cnn(CC)c2C(F)(F)F)ccn1` has an INHIBITION of 70.4%. For `COc1ccc(F)cc1C(C)NC(=O)NCCCn1cncn1` (stereo not drawn), the INHIBITION was 11.9%. Molecule `Cc1cc(C(=O)N2CCCN(Cc3nccn3C(C)C)CC2)no1` has an INHIBITION of -6.35%. Molecule `COCC(=O)N1CCCCC1c1ccnc(Nc2cnccn2)n1` (stereo not drawn) has an INHIBITION of -26.2%. Work on `COc1nc2ccccc2cc1CN1CCC(CNS(C)(=O)=O)C1` (stereo not drawn) yielded an INHIBITION of 7.15%. With `CC(C)CN1CCn2c(COCc3cccnc3)nnc2C1` the INHIBITION was -29.3%. For `Cc1cc(C)c2cc(CNCc3cccnc3)c3nn(C)c(=O)n3c2c1`, the INHIBITION was 50.1%. Work on `c1ccc(OCCCN2CCN(c3ccc4nncn4n3)CC2)cc1` yielded an INHIBITION of 86.1%. `CC(C)C1CN(S(=O)(=O)N(C)C)CCCN1Cc1ccc(F)cc1` (stereo not drawn) showed an INHIBITION of 12.8%. In the case of `CCc1ccc(CNc2cc(-c3ccoc3C)nn2CCO)o1`, the INHIBITION is reported as 54.4%. Molecule `Cc1ccccc1Cn1cnc2oc(C)c(C(=O)O)c2c1=O` has an INHIBITION of 0.348%. `Cc1ccc(C2CN(c3nnc(C(F)F)s3)CCO2)c(C)c1` (stereo not drawn) was tested, and the INHIBITION was 57.4%. In the case of `CC(NC(N)=O)C(=O)NCc1ccc(Br)c(F)c1` (stereo not drawn), the INHIBITION is reported as -31.1%. `CC(NCc1ccncc1)c1cc2c(cc1Br)OCCO2` (stereo not drawn) showed an INHIBITION of 53.9%. Molecule `O=S(=O)(Nc1ccc(Oc2ccc3c(c2)OCO3)cc1)N1CCCCC1` has an INHIBITION of 52.7%. With `CN(C)CC1CN(Cc2coc(-c3cccc(F)c3)n2)CCO1` (stereo not drawn) the INHIBITION was 11.2%. With `Cn1nc(CN2CCCC2)c2c1CN(CC1CC1)CC2` the INHIBITION was 11.6%. Molecule `Cc1nc(NC(C)C)nc2c1CN(Cc1nccn1C)CC2` has an INHIBITION of -4.02%. `O=C1COC2(CCN(CC3CCC3)CC2)CN1c1cncnc1` gave an INHIBITION of 8.67%. `CC(Cn1cccn1)NC(=O)N1CCN(Cc2ccncc2)CC1` (stereo not drawn) was tested, and the INHIBITION was -4.94%.
